In PubChem BioAssay (NCATS):
Inconclusive results are not listed. A number with no mark means an inactive call. The call rests on the fitted dose curve; in most records, active means well fitted curve in the direction sought with a large enough effect in the signal ratio, with a control signal flat; inconclusive means small, poorly fitted or top-dose-only effect, or effect the other way, or a change in a side signal; inactive means no such curve, though single readings can be large or run the other way; the % refers to the signal ratio.

molecular target: Androgen receptor (Homo sapiens) (UniProt P10275); assay: qHTS assay for small molecule agonists of androgen receptor signaling (AID 588515); conditions: AR-UAS-bla HEK293, beta-lactamase ratio, agonist 16 h; hits give high values
Sequence (P10275 whole entry, looked up): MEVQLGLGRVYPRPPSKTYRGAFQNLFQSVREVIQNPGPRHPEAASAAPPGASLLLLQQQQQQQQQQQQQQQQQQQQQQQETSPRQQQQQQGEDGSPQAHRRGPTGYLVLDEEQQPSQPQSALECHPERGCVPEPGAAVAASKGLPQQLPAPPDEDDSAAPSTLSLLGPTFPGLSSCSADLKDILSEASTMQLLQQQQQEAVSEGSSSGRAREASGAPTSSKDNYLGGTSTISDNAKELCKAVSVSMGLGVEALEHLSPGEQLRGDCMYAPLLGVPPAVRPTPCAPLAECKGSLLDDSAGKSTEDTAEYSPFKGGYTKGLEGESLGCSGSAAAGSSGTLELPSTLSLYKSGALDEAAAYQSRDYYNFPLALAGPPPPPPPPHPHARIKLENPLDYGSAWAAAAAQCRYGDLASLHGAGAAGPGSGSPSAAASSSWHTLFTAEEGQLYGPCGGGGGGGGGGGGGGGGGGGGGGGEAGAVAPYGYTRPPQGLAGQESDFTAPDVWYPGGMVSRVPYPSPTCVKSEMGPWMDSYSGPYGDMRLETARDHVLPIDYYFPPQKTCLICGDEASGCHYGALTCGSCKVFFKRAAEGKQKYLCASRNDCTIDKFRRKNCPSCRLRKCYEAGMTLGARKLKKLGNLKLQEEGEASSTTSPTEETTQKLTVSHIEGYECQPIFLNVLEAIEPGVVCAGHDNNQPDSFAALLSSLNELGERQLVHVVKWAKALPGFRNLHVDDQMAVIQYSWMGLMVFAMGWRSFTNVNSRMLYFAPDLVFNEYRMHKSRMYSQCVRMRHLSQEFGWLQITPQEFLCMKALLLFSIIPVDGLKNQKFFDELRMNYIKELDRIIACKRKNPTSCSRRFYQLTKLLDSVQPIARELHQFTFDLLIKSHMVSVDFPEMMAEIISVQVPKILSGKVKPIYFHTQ
Outline: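 EC50 and efficacy came from Hill fits of titrations (up to 92 uM) normalized to 30 nM R1881 as 100% and DMSO as 0%. Compound exposure was 16 h at 37 C on AR-UAS-bla HEK293 cells, with a 405/460/530 nm CCF4 fluorescence read.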
On the % scale 0 is the no-effect control and ±100 the full control effect.

With `FC(F)(F)c1cccc(Cl)c1` as the molecule, how does the activation read?
The activation was 4.73%.

With `Cc1cccc(C(=O)O)c1` as the molecule, how does the activation read?
Its activation is -5.05%.

With `CCN(Cc1ccccc1)c1ccccc1` as the molecule, how does the activation read?
Its activation is 11.1%.

With `CC(C)(O)CCC(C)(C)O` as the molecule, how does the activation read?
Its activation is -1.56%.

With `OCCO` as the molecule, how does the activation read?
The activation was -10.8%.

For `CNC(=O)N(c1ccccc1)c1ccccc1`, which activation is on record?
The activation was -11.4%.

For `Nc1cccc(S(=O)(=O)O)c1`, which activation is on record?
Its activation is 6.82%.

With `O=C(O)CCSSCCC(=O)O` as the molecule, how does the activation read?
Its activation is -2.34%.

`c1ccsc1` was tested. Which activation did it give?
Its activation is -6.67%.

How did the activation turn out when `C1COC1` was run?
Its activation is -10.3%.

`C[C@@H]1CC2(OC3C[C@@]4(C)C5=CC[C@H]6C(C)(C)C(O[C@@H]7OC[C@@H](O)[C@H](O)[C@H]7O)CC[C@@]67C[C@@]57CC[C@]4(C)C31)OC(O)C1(C)OC21` (stereo partly drawn) was tested. Which activation did it give?
Its activation is -11%.

`c1ccc2c(c1)ccc1ncccc12` was tested. Which activation did it give?
The activation was 7.08%.

For `Cc1ccc2cccnc2c1`, which activation is on record?
Its activation is 14.8%.

Which activation does the source give for `Nc1ccc(Cl)cc1[N+](=O)[O-]` here?
The activation was 7.43%.

With `CC(C)c1ccccc1` as the molecule, how does the activation read?
The activation was -0.119%.

How did the activation turn out when `Cc1cccc(C)c1O` was run?
Its activation is -2.64%.

With `ClCCl` as the molecule, how does the activation read?
The activation was 2.05%.

`NC(=O)c1cccc([N+](=O)[O-])c1` was tested. Which activation did it give?
Its activation is 2.01%.

For `Nc1cccc([N+](=O)[O-])c1`, which activation is on record?
Its activation is -5.67%.

`CCOc1cc(OCC)c(C(C)=O)cc1OCC` was tested. Which activation did it give?
The activation was -14.7%.

Which activation does the source give for `CC(=O)Nc1ccc(N)cc1` here?
Its activation is -10.4%.

`C1CCC2OC2C1` (stereo not drawn) was tested. Which activation did it give?
Its activation is -3.32%.

`O=C1CCCCC1` was tested. Which activation did it give?
Its activation is 14.6%.

`O=C1NC(=O)c2cc([N+](=O)[O-])ccc21` was tested. Which activation did it give?
Its activation is -13.5%.

Which activation does the source give for `BrC(Br)C(Br)Br` here?
The activation was 2.87%.

`CCOc1ccc(NC(C)=O)cc1N` was tested. Which activation did it give?
Its activation is 0.896%.

For `Cc1ccc(N(C)C)cc1`, which activation is on record?
The activation was 15.4%.

For `Nc1ccc(F)cc1F`, which activation is on record?
Its activation is 18.9%.

Which activation does the source give for `Nc1cc(S(=O)(=O)O)ccc1O` here?
The activation was 14.7%.

For `CCC(C)(C)C(=O)O`, which activation is on record?
Its activation is -5.44%.

`Cc1ccc(C)cc1` was tested. Which activation did it give?
Its activation is 10.6%.

How did the activation turn out when `CCCC(Cl)CCCC(Cl)CCC(Cl)CCC(Cl)CCC(Cl)CCCC(Cl)CCC` (stereo not drawn) was run?
The activation was -5.75%.

Which activation does the source give for `Cc1cc(C)cc(N)c1` here?
Its activation is 2.27%.
